Test results taken from the supplement of paper PMC6992640.
± gives the standard deviation of the averaged measurements.

Assays:
Assay in all cases: cell viability (% of vehicle); higher = less cytotoxic
[1] = tested on: HCI01 (cells of a triple-negative basal-like breast cancer xenograft); details: 1 µM; 72 h
[2] = tested on: UCD52 (cells of a triple-negative basal-like breast cancer xenograft); details: 1 µM; 72 h
[3] = tested on: WHIM2 (cells of a triple-negative basal-like breast cancer xenograft); details: 1 µM; 72 h
[4] = tested on: WHIM30 (cells of a triple-negative basal-like breast cancer xenograft); details: 1 µM; 72 h
[5] = tested on: HCI01; details: 10 µM; 72 h
[6] = tested on: HCI03 (cells of an ER-positive luminal breast cancer xenograft); details: 10 µM; 72 h
[7] = tested on: HCI09 (cells of a triple-negative luminal androgen receptor type breast cancer xenograft); details: 10 µM; 72 h
[8] = tested on: HCI11 (cells of an ER-positive luminal breast cancer xenograft); details: 10 µM; 72 h
[9] = tested on: HCI13 (cells of an ER-positive luminal breast cancer xenograft); details: 10 µM; 72 h
[10] = tested on: HCI16 (cells of a triple-negative basal-like breast cancer xenograft); details: 10 µM; 72 h
[11] = tested on: UCD52; details: 10 µM; 72 h
[12] = tested on: WHIM2; details: 10 µM; 72 h
[13] = tested on: WHIM30; details: 10 µM; 72 h

Row | SMILES | cell viability [1] | cell viability [2] | cell viability [3] | cell viability [4] | cell viability [5] | cell viability [6] | cell viability [7] | cell viability [8] | cell viability [9] | cell viability [10] | cell viability [11] | cell viability [12] | cell viability [13]
1 | CS(=O)(=O)O.Cc1c(O)cccc1C(=O)NC(CSc1ccccc1)C(O)CN1CC2CCCCC2CC1C(=O)NC(C)(C)C (configuration not stated) [Nelfinavir Mesylate] | 90.1 | 61.6 | 101 | 81.4 | 64.3 ± 30 | 92.1 | 30.1 ± 3.1 | 104 | 48.22 ± 0.17 | 53.7 | 48 ± 2 | 38.4 ± 2 | 71.9 ± 5.4
2 | CC(=O)c1cc2c(o1)C(=O)c1ccccc1C2=O [Napabucasin] | 30.1 | 29.6 | 50.3 | 33.9 | 54.9 ± 23 | 54.2 | 29.1 ± 9.1 | 21.8 | 46.9 ± 9.2 | 58.7 | 40.3 ± 7.5 | 72.4 ± 12 | 45.1 ± 7.3
3 | CC1(C)CCC(c2ccc(Cl)cc2)=C(CN2CCN(c3ccc(C(=O)NS(=O)(=O)c4ccc(NC(CCN5CCOCC5)CSc5ccccc5)c(S(=O)(=O)C(F)(F)F)c4)cc3)CC2)C1 (configuration not stated) [ABT-263 (Navitoclax)] | 76.2 | 54.1 | 66.8 | 62.2 | 28 ± 2 | 44.2 | 21.8 ± 3.1 | 47.1 | 33.8 ± 0.76 | 29.6 | 36.5 ± 2.4 | 32.1 ± 4.1 | 35.2 ± 7.7
4 | CO[C@H]1C[C@@H]2CC[C@@H](C)[C@@](O)(O2)C(=O)C(=O)N2CCCC[C@H]2C(=O)O[C@H]([C@H](C)C[C@@H]2CC[C@@H](OC(=O)C(C)(CO)CO)[C@H](OC)C2)CC(=O)[C@H](C)/C=C(\C)[C@@H](O)[C@@H](OC)C(=O)[C@H](C)C[C@H](C)/C=C/C=C/C=C/1C [Temsirolimus] | 76.2 | 55.1 | 80 | 74.2 | 31.8 ± 1.4 | 57.5 | 26.7 ± 8.6 | 54.3 | 24.6 ± 11 | 45.2 | 23.1 ± 2.3 | 42.4 ± 15 | 30.5 ± 1.6
5 | CN(C(=O)CN(CCO)CC(=O)N(C)C(C)(C)Cc1ccccc1)C(C)(C)Cc1ccccc1 [Oxethazaine] | 87.3 | 93.6 | 88.5 | 88.4 | 96.6 ± 4.3 | 55.9 | 69.4 ± 40 | 87.9 | 45.7 ± 12 | 83.1 | 39.3 ± 4.8 | 43.2 ± 9.4 | 96.4 ± 9.4
6 | CCCCCCCCOc1ccccc1C(=O)Nc1ccc(C(=O)OCC[N+](C)(CC)CC)cc1.[Br-] [Otilonium Bromide] | 91.3 | 100 | 105 | 90.7 | 51.9 ± 1.6 | 110 | 37.4 ± 9.3 | 77.9 | 42.9 ± 2.6 | 81.7 | 63.47 ± 0.62 | 37.7 ± 9.5 | 98.3 ± 10
7 | C=CC(=O)N1CCC(Oc2cc3c(Nc4ccc(Cl)c(Cl)c4F)ncnc3cc2OC)CC1 [Poziotinib] | 62.3 | 36.5 | 32.9 | 50.7 | 39.4 ± 14 | 48.7 | 47.1 ± 2.5 | 48 | 34.2 ± 4.1 | 66.1 | 44.2 ± 4.5 | 50.5 ± 5.6 | 35.8 ± 10
8 | COc1cc2c(Nc3ccc(Br)cc3F)ncnc2cc1OCC1CCN(C)CC1 [Vandetanib (ZD6474)] | 70 | 46.5 | 37.5 | 64.8 | 59.1 ± 20 | 32.2 | 30.7 ± 21 | 52.9 | 73.4 ± 36 | 56.4 | 25.2 ± 4.2 | 54.4 ± 11 | 25.7 ± 1.9
9 | Cc1ccc(C(=O)N(CCCN)C(c2nc3cc(Cl)ccc3c(=O)n2Cc2ccccc2)C(C)C)cc1 (configuration not stated) | 98.7 | 47.7 | 62.5 | 78 | 34.6 ± 0.75 | 41.2 | 22.4 ± 2.7 | 56.8 | 38.3 ± 4 | 45.5 | 122 ± 8.3 | 34.8 ± 0.98 | 39.8 ± 4
10 | C#Cc1cccc(Nc2ncnc3cc(OCCOC)c(OCCOC)cc23)c1 [Erlotinib] | 62.6 | 59.8 | 53.7 | 65 | 79.4 ± 26 | 73.6 | 63.7 ± 8.2 | 74.2 | 72.7 ± 3.5 | 81.1 | 67.82 ± 0.58 | 47.9 ± 9 | 107 ± 4.9
11 | Oc1c(Cl)cc(Cl)c2cccnc12 [Chloroxine] | 93.2 | 96.7 | 96.5 | 71.6 | 36.5 ± 3.6 | 56.7 | 28.7 ± 2.7 | 69.7 | 65 ± 15 | 130 | 120 ± 88 | 79.7 ± 55 | 48.9 ± 4.8
12 | COc1cccc2c1C(=O)c1c(O)c3c(c(O)c1C2=O)CC(O)(C(=O)CO)CC3OC1CC(N)C(O)C(C)O1 (configuration not stated) [Doxorubicin] | 80.1 | 42.1 | 30.4 | 44.2 | 56.3 ± 15 | 188 | 28.8 ± 3.4 | 49.6 | 176 ± 59 | 60.4 | 24.297 ± 0.024 | 50.6 ± 5.6 | 80.7 ± 5.3
13 | Cl.O.O=C1Cc2cc(CCN3CCN(c4nsc5ccccc45)CC3)c(Cl)cc2N1 [Ziprasidone hydrochloride monohydrate] | 88.5 | 94.7 | 94.5 | 94.6 | 33.4 ± 14 | 64.9 | 21.8 ± 4.9 | 36 | 47.8 ± 5.2 | 27.2 | 25 ± 1.1 | 35.8 ± 1.7 | 35.7 ± 5.9
14 | CC(C)(C)Cn1c(N)nc2ccc(-c3[nH]c(C(C)(C)C)nc3-c3ccc(F)cc3)nc21.CS(=O)(=O)O.CS(=O)(=O)O | 67.7 | 46.4 | 65.4 | 61.1 | 58.4 ± 4.5 | 54.2 | 36.8 ± 15 | 81 | 58.7 ± 0.99 | 72.3 | 36.7 ± 1.6 | 39.5 ± 3.9 | 64.2 ± 9.7
15 | CC[C@@]1(O)C(=O)OCc2c1cc1n(c2=O)Cc2cc3c(CN(C)C)c(O)ccc3nc2-1 [Topotecan] | 65.9 | 101 | 56.5 | 37.4 | 42.8 ± 6.2 | 128 | 28.1 ± 0.98 | 44.4 | 49.1 ± 5.8 | 73 | 42.4 ± 0.96 | 44.5 ± 3.2 | 83.2 ± 6.8
16 | CS(=O)(=O)CCNCc1ccc(-c2ccc3ncnc(Nc4ccc(OCc5cccc(F)c5)c(Cl)c4)c3c2)o1.Cc1ccc(S(=O)(=O)O)cc1.Cc1ccc(S(=O)(=O)O)cc1 [Lapatinib Ditosylate] | 71.7 | 57.1 | 56.2 | 61.1 | 49.51 ± 0.1 | 45.4 | 36.3 ± 18 | 67.8 | 42.39 ± 0.3 | 61.8 | 28.1 ± 1.9 | 37.7 ± 3 | 47.4 ± 4
17 | CNCCC(Oc1cccc2ccccc12)c1cccs1.Cl (configuration not stated) [Duloxetine HCl] | 85.4 | 95.4 | 91.1 | 79.7 | 87.3 ± 6.3 | 106 | 55.9 ± 34 | 70.8 | 112 ± 11 | 66.6 | 30.9 ± 1.8 | 38.5 ± 0.71 | 80.9 ± 9.8
18 | Cc1cc(Nc2ncc(Cl)c(Nc3ccccc3S(=O)(=O)C(C)C)n2)c(OC(C)C)cc1C1CCNCC1 | 76.4 | 45.8 | 63.1 | 47.9 | 34.4 ± 7.6 | 37.8 | 17.5 ± 1.3 | 29.3 | 27.6 ± 17 | 44.6 | 24.86 ± 0.13 | 45.5 ± 4.4 | 29.3 ± 1.2
19 | COC(=O)C1=C(C)NC(C)=C(C(=O)OC2CCCN(Cc3ccccc3)C2)C1c1cccc([N+](=O)[O-])c1.Cl (configuration not stated) [Benidipine HCl] | 96.3 | 88.8 | 105 | 93.7 | 82.1 ± 16 | 68.3 | 27.9 ± 14 | 83.2 | 36.2 ± 7.7 | 87.5 | 51.4 ± 7.1 | 31.1 ± 6.1 | 64 ± 4.1
20 | CC[C@@H]1/C=C(\C)C[C@H](C)C[C@H](OC)[C@H]2O[C@@](O)(C(=O)C(=O)N3CCCC[C@H]3C(=O)O[C@H](/C(C)=C/[C@@H]3CC[C@H](Cl)[C@H](OC)C3)[C@H](C)[C@@H](O)CC1=O)[C@H](C)C[C@@H]2OC [Pimecrolimus] | 102 | 89 | 82.4 | 86 | 71.4 ± 29 | 65.3 | 29.4 ± 5.2 | 76.9 | 56.5 ± 5.4 | 71.1 | 43.9 ± 8 | 62.5 ± 15 | 87.7 ± 14
21 | COc1ccc2c(O[C@H]3CC4C(=O)N(C)CCCC/C=C\[C@H]5C[C@@]5(C(=O)NS(=O)(=O)C5CC5)NC(=O)[C@@H]4C3)cc(-c3nc(C(C)C)cs3)nc2c1C (some centres not stated) [Simeprevir] | 104 | 90.4 | 106 | 86.7 | 29.8 ± 3.8 | 39.5 | 20.8 ± 2.6 | 72.7 | 38.5 ± 3.4 | 28.7 | 32.64 ± 0.11 | 39 ± 3.6 | 28.5 ± 2.1
22 | CNC(=O)c1cc(Oc2ccc(NC(=O)Nc3ccc(Cl)c(C(F)(F)F)c3)cc2)ccn1 [Sorafenib] | 107 | 67.7 | 92.6 | 78 | 43.2 ± 12 | 89.2 | 25.2 ± 2.9 | 52.4 | 33.2 ± 5.5 | 41.1 | 46 ± 1.8 | 42.7 ± 5.5 | 37 ± 2.4
23 | COc1cc2ncnc(Nc3ccc(F)c(Cl)c3)c2cc1NC(=O)C=CCN1CCCCC1 | 70.8 | 40 | 43.9 | 54.6 | 34.5 ± 3.5 | 49.8 | 22.3 ± 1.4 | 57 | 24.6 ± 15 | 55.1 | 29.7 ± 2.9 | 43.9 ± 9.3 | 47.4 ± 1.6
24 | CNC(=O)c1cc(Oc2ccc(NC(=O)Nc3ccc(Cl)c(C(F)(F)F)c3)c(F)c2)ccn1.Cl [Regorafenib hydrochloride] | 104 | 71.5 | 104 | 98.7 | 56.2 ± 0.73 | 114 | 82.2 ± 10 | 65.5 | 36.7 ± 1.2 | 62.7 | 93.8 ± 11 | 97.7 ± 4.6 | 60.6 ± 32
25 | CCCCCCCCCCCCCCCCOP(=O)([O-])OCC[N+](C)(C)C [Miltefosine] | 89.6 | 101 | 85.8 | 92.6 | 98.9 ± 9.1 | 108 | 87.7 ± 30 | 107 | 33.2 ± 0.37 | 82.1 | 77.6 ± 9.7 | 38.2 ± 14 | 58.56 ± 0.43
26 | CC(C)Nc1cc(-c2c[nH]c(C(=O)NC(CO)c3cccc(Cl)c3)c2)c(Cl)cn1 (configuration not stated) | 84.8 | 59.1 | 72.7 | 78.4 | 39 ± 8.9 | 135 | 36.8 ± 21 | 81.7 | 43.5 ± 2.5 | 106 | 56.5 ± 4 | 45.3 ± 6.3 | 104 ± 10
27 | COc1cccc2c1C(=O)c1c(O)c3c(c(O)c1C2=O)C[C@@](O)(C(C)=O)C[C@@H]3O[C@H]1C[C@H](N)[C@H](O)[C@H](C)O1.Cl [Daunorubicin HCl] | 128 | 27.8 | 23.1 | 48 | 32.2 ± 4.8 | 141 | 32.8 ± 8.5 | 31.2 | 41.3 ± 3.9 | 49.9 | 30.4 ± 2.6 | 42.07 ± 0.39 | 44.6 ± 10
28 | Nc1ncn(C2OC(CO)C(O)C2O)c(=O)n1 (configuration not stated) [5-Azacytidine] | 91.5 | 70.1 | 91.3 | 93.9 | 59.1 ± 13 | 85 | 27.2 ± 6.3 | 170 | 53.1 ± 9.2 | 103 | 53.4 ± 3.7 | 35.1 ± 14 | 198 ± 19
29 | CCN(CC)CCNC(=O)c1c(C)[nH]c(C=C2C(=O)Nc3ccc(F)cc32)c1C.O=C(O)CC(O)C(=O)O [Sunitinib malate] | 73.4 | 64.6 | 96 | 69.2 | 37.7 ± 18 | 73.6 | 11.3 ± 0.53 | 111 | 58.1 ± 1.6 | 128 | 15.3 ± 1.1 | 31.7 ± 12 | 41.7 ± 11
